Kir21 inh – blocks the mouse Kir2.1 inward-rectifier potassium channel; B-score at 10 µM; P35561; AID 1672; 0.85% of 310,000 active; HEK293-Kir2.1, FluxOR thallium flux fluorescence; active compounds read low;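 active = fluorescence ratio B-score at or below minus 3 SD of library scores, with starting-brightness B-score within 2 SD, cut at about -4.2 in these data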;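 note: channel flux triggered by added potassium and thallium sulfate stimulus; B-score of peak minus minimum fluorescence over baseline after thallium stimulus; more negative B-score means stronger Kir2.1 block with less thallium influx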
TMEM16A inh – inhibitors of mouse TMEM16A calcium-activated chloride channel. Q8BHY3. HEK293 TMEM16A/YFP iodide influx fluorescence, ionomycin. normalized B-score (activity score, 25-100; higher = stronger inhibition) at 10 µM. 1.2% of 310,000 active;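 active = ratio plate-corrected score three or more library SD toward inhibition, starting fluorescence score within five deviations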;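 note: score derived from kinetic fluorescence span divided by baseline fluorescence per well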
CHT inh – inhibits the human high affinity choline transporter. Q9GZV3. CHT-expressing cells, membrane potential dye, choline response; active compounds read low. B-score at 10 µM. 0.86% of 310,000 active. AID 488975;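 active = B-score over 3 SD under the library average, and starting fluorescence ratio not unusually high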;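 note: choline stimulus applied at its EC90 after an EC20 pre-addition; B-score computed on integrated fluorescence ratio after choline addition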
CHT allo act – allosterically activates the human high affinity choline transporter; CHT-expressing cells, membrane potential dye, choline EC20; active compounds read high; LV-AA mutant CHT in HEK293 cells; B-score at 10 µM; 0.49% of 310,000 active;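 active = initial fluorescence not abnormally high and integrated response B-score, plate-corrected, over 3 SD above library mean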
ANO1 activ – activates or potentiates the mouse TMEM16A chloride channel. Q8BHY3. HEK293 TMEM16A/YFP-H148Q/I152L, iodide quench fluorescence; active compounds read low. B-score at 10 µM. 0.3% of 340,000 active;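 active = fluorescence-ratio B-score plate-corrected deviation score at least 3 library SD below zero, with starting fluorescence score within 5 deviations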;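 note: channel opened by trigger with iodide after compound preincubation; score built on the fluorescence ratio of max minus min over baseline; more negative score means more quench and so TMEM16A activation or potentiation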
Rce1 inh – yeast Ras-converting enzyme inhibition; Q03530; 0.27% of 290,000 active; AID 2563; yeast membranes, quenched prenylated peptide cleavage fluorescence; calls only;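 active = fall in fluorescence gain of 50% or more versus controls, with final raw signal at or below 3038400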;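 note: plate controls were neutral control wells for no effect and wells lacking membranes for full effect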
Target sequence (Q03530 whole entry, looked up): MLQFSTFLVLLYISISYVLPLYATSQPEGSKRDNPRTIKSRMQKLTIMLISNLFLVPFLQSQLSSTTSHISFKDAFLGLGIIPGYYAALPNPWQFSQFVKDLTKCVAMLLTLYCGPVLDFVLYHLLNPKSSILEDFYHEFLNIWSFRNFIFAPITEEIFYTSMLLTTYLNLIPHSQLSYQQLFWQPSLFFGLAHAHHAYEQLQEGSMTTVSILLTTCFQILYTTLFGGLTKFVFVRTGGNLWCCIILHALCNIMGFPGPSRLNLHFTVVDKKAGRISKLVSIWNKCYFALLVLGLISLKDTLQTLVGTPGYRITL
Numbers without * were called inactive; i = inactive; nt = no result given; + = active, no number. Most compounds without a hit are left out; they make up all but 3.2% or so of the library.

SMILES | Kir21 inh | TMEM16A inh | CHT inh | CHT allo act | ANO1 activ | Rce1 inh
CCN(CC(=O)NCc1ccc(F)cc1)CC(=O)NC1CCCC1 | -0.36 | i | i | i | i | i
Cc1ccc(C)c(OCCC(=O)OCC(=O)NCCc2ccc(S(N)(=O)=O)cc2)c1 | -2.4 | i | i | i | -4.8* | i
CCCc1ccc(Oc2cn[nH]c2-c2ccc(O)c(C)c2O)cc1 | -0.03 | 100* | i | i | i | i
COCCNC(=O)c1cnn2c(C(F)(F)F)cc(-c3ccc(C)cc3)nc12 | -0.07 | i | i | i | -5.2* | i
C=CS(=O)(=O)c1sc(Cl)c(N2CCOCC2)c1[N+](=O)[O-] | -9.5* | nt | nt | nt | i | i
CC1CCC(C(C)C)C(OC(=O)Cn2c(-c3ccc(Cl)cc3)[n+](C)c3ccccc32)C1 (stereo not drawn) | -15* | i | i | i | i | i
COc1ccc(C(=O)/C=C/c2cccc(OCc3ccccc3)c2)cc1CSCC(=O)O | -6.2* | i | i | i | i | i
CCCCN(C)CCNC(=O)C(NC(=O)C1CCC(C)CC1)C(C)C (stereo not drawn) | -1.1 | i | i | i | i | i
CN(C)CCN(C(=O)c1ccc2ccccc2c1)c1nc2ccc(F)cc2s1 | 1.4 | i | i | i | i | +
Cc1ccccc1CS(=O)(=O)c1nnc([C@H](Cc2ccccc2)NC(=O)OC(C)(C)C)o1 | -3.9 | i | i | i | -5.2* | i
COc1ccc(C)cc1NC(=O)c1ccccc1N(C)S(=O)(=O)c1ccccc1 | -1.5 | i | i | i | i | i
CN(C)S(=O)(=O)c1cc([N+](=O)[O-])ccc1N1CCCCCC1 | -4.6* | i | i | i | i | i
COC(=O)C1=C(C)N(Cc2ccccc2)C(=NCCCCO)N[C@H]1c1ccccc1 | -4.6* | i | i | i | nt | i
CCOC(=O)C1=C(C)OC(N)=C(C#N)C1c1cc2c(cc1[N+](=O)[O-])OCO2 (stereo not drawn) | -0.71 | i | i | i | i | +
Cc1cc(C)c(NC(=O)CNC(=O)c2ccc3ncsc3c2)c(C)c1 | nt | nt | nt | nt | i | nt
COc1ccc(CCNCC(O)COc2cccc(Br)c2)cc1 (stereo not drawn) | -8.7* | i | i | i | i | i
CCC1CCCCN1S(=O)(=O)c1ccc(C(=O)Nc2nnc(C3CC3)o2)cc1 (stereo not drawn) | -1.3 | i | i | i | i | i
Cc1cccc2sc(NNC(=O)c3ccc(S(=O)(=O)N4CCCC(C)C4)cc3)nc12 (stereo not drawn) | 0.37 | 25* | i | i | i | i
CCCN1C(=O)c2ccccc2NC1c1ccc(Cl)c(Cl)c1 (stereo not drawn) | -1.1 | i | i | 7.3* | i | i
O=C(NCc1ccccc1)c1cccc(COc2cccc(Cl)c2)c1 | 0.86 | i | i | i | i | i
COCCCNCCOCCOc1ccc(Cl)cc1C(C)(C)C | -6.2* | i | i | i | i | i
CN(CC(=O)N1CCc2ccccc2C1)c1ccccc1 | 1.1 | i | i | i | i | i
C/C=C(\C)C(=O)OC1CC(C)(C)C[C@H]2C3=CC[C@@H]4[C@@]5(C)CCC(O[C@@H]6O[C@@H](C(=O)O)[C@@H](O)C(O[C@@H]7OC[C@H](O)[C@@H](O)[C@@H]7O[C@@H]7OC(CO)C(O)[C@@H](O)[C@@H]7O)C6O[C@@H]6OC(CO)C(O)C(O)C6O)[C@@](C)(CO)[C@@H]5CC[C@]4(C)[C@]3(C)CC(O)[C@@]12CO (stereo partly drawn) | nt | nt | nt | nt | -32* | nt
CC(=O)Oc1ccc(OC(C)=O)c2c1CC(C)=C(C)C2 | 0.82 | i | i | i | i | i
Nc1ccc(N2CCCCC2)c2nonc12 | 0.89 | i | -7.6* | i | i | i
SMILES | Kir21 inh | TMEM16A inh | CHT inh | CHT allo act | ANO1 activ | Rce1 inh
O=C1C(Cc2ccccc2O)NC(=S)N1c1ccccc1 (stereo not drawn) | -0.11 | i | i | i | i | i
COc1cc(CN(C)CC2CCCN(CCc3ccccc3F)C2)cc(Cl)c1OC (stereo not drawn) | -4.9* | i | i | i | i | i
NC(=O)c1ccccc1NS(=O)(=O)c1cccs1 | -0.38 | i | i | i | i | i
CC1(CCc2ccccc2)NC(=O)N(CC(=O)N2CC(=O)Nc3ccccc32)C1=O (stereo not drawn) | -1.6 | i | i | i | i | i
NC(=NCCCCCCN=C(N)/N=C(\N)Nc1ccc(Cl)cc1)/N=C(\N)Nc1ccc(Cl)cc1 | -0.15 | i | i | i | i | +
CN1CCN(CC(O)COc2ccc(Cl)cc2)CC1 (stereo not drawn) | -1.6 | i | i | i | i | i
O=C(CSc1nnc(-c2ccco2)n1Cc1ccccc1)NCc1ccccc1 | -1.2 | i | i | i | i | i
Cc1ccc(C(=O)c2c3ccc(C(F)(F)F)cc3nn2CCC(N)=O)cc1 | 0.75 | i | i | i | i | +
Oc1cc(-c2ccccc2)c2ccccc2c1 | -4.6* | i | i | i | i | i
C[C@@H](CSc1ccccc1)CN1CC[C@H](C(C)(C)C)CCC1=O | -5.3* | i | i | i | i | i
Cc1ccc(OCCCn2ccnc2)c(Br)c1 | -0.67 | i | i | i | i | i
COc1cc(C(=O)NC(C)c2cc(C)ccc2C)ccc1OCC(=O)N1CCOCC1 (stereo not drawn) | nt | nt | nt | nt | i | nt
CCOc1ccc(NC(=O)CN(C)C(=O)c2cccnc2Sc2ccccc2Cl)cc1OCC | 0.67 | i | i | i | i | i
Cc1cc(N2CCN(c3ccccn3)CC2)n2cc(-c3ccccc3)nc2n1 | 1.3 | i | i | i | i | i
CN(C)CCCN(C(=O)c1ccc(Br)s1)c1nc2cc3c(cc2s1)OCCO3 | -7.8* | i | i | i | i | i
Cc1[nH]c2ccccc2c1C(=O)C(=O)N1CCN(c2cccc(Cl)c2)CC1 | 1.1 | i | i | i | -53* | i
CSc1nc2ccc(NS(=O)(=O)c3ccccc3F)cc2s1 | -0.34 | i | i | i | i | i
C=C(C(=O)c1ccccc1)C(C(=C)C(=O)c1ccccc1)c1ccc(OC)cc1 | 0.92 | i | i | i | i | i
O=C(NNC1=C(C(=O)C(F)(F)F)CCC1)c1ccccc1Cl | -0.73 | i | i | i | -19* | i
Cc1ccc2[nH]c3c(=O)n(CC(=O)NCCCN4CCN(c5ccc(F)cc5)CC4)ncc3c2c1 | 0.98 | i | i | i | i | i
COCCNC(=O)COc1ccc(Br)cc1Cl | -2 | 100* | i | i | i | i
O=C(O)CCn1c(SCCOc2ccccc2F)nc2ccccc21 | 0.92 | i | i | i | i | i
Cc1ccc2[nH]c(=O)c(CN(Cc3ccccc3)C(=S)NCCCN(C)C)cc2c1 | -4.7* | i | i | i | i | i
COc1ccccc1CC(=O)Nc1ccc2c(C)cc(=O)oc2c1 | 1.2 | i | i | i | i | +
COc1ccccc1NC(=O)N1CCN(c2cccc(C(F)(F)F)c2)CC1 | 1.9 | i | i | i | i | i
Cc1cc(Cl)c(C)c(S(=O)(=O)Oc2ccccc2NC(=O)CCC(=O)O)c1Cl | nt | nt | nt | nt | i | nt

From PubChem
